Source: paper PMC5540273 (PLoS ONE, 2017)

Legend:
Conditions in all cases: concentration: 1 μM, replicates: in singlicate; n = 1
LYN = system: LYN
LZK = system: T1, LZK
T1 construct: gene MAP3K13

MAK = system: MAK
MAP3K15 = system: MAP3K15
MAP3K1 = system: MAP3K1
MAP3K2 = system: MAP3K2
MAP3K3 = system: MAP3K3
MAP3K4 = system: MAP3K4
MAP4K2 = system: MAP4K2
MAP4K3 = system: MAP4K3
MAP4K4 = system: MAP4K4
MAP4K5 = system: MAP4K5
MAPKAPK2 = system: MAPKAPK2
MAPKAPK5 = system: MAPKAPK5
MARK1 = system: MARK1
MARK2 = system: MARK2
MARK3 = system: MARK3
MARK4 = system: MARK4
MAST1 = system: MAST1
MEK1 = system: T2, MEK1
T2 construct: gene MAP2K1
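Note: KINOMEscan kinase panel screen.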

| SMILES | %Inh (LYN) | %Inh (LZK) | %Inh (MAK) | %Inh (MAP3K15) | %Inh (MAP3K1) | %Inh (MAP3K2) | %Inh (MAP3K3) | %Inh (MAP3K4) | %Inh (MAP4K2) | %Inh (MAP4K3) | %Inh (MAP4K4) | %Inh (MAP4K5) | %Inh (MAPKAPK2) | %Inh (MAPKAPK5) | %Inh (MARK1) | %Inh (MARK2) | %Inh (MARK3) | %Inh (MARK4) | %Inh (MAST1) | %Inh (MEK1) |
| --- | --- | --- | --- | --- | --- | --- | --- | --- | --- | --- | --- | --- | --- | --- | --- | --- | --- | --- | --- | --- |
| COc1ccc(Nc2nccc(-c3cccc(NC(=O)c4cc5cc(F)ccc5[nH]4)c3)n2)cc1 [GSK1229782] | 0% | 33% | 36% | 0% | 5% | 38% | 0% | 21% | 0% | 0% | 22% | 7% | 0% | 0% | 9% | 19% | 0% | 21% | 20% | 0% |
| Cc1c(O)cccc1Nc1ccnc2ccc(C(F)(F)F)cc12.Cl [GW466413] | 0% | 14% | 0% | 0% | 2% | 22% | 47% | 0% | 0% | 0% | 0% | 0% | 8% | 0% | 0% | 0% | 0% | 2% | 0% | 0% |
| Nc1nc(-c2nccs2)c(-c2ccnc3ccccc23)s1 [GW693542] | 3% | 3% | 46% | 0% | 13% | 0% | 0% | 27% | 0% | 0% | 4% | 0% | 28% | 0% | 0% | 0% | 0% | 1% | 0% | 0% |
| COc1ccc(C2=C(Nc3cccc(C(=O)O)c3)C(=O)NC2=O)cc1 [SB-390765] | 21% | 52% | 36% | 15% | 18% | 12% | 7% | 9% | 32% | 2% | 0% | 0% | 0% | 20% | 3% | 8% | 0% | 0% | 30% | 13% |
| Cl.c1ccc(-c2n[nH]cc2-c2ccnc(-c3ccc(CN4CCOCC4)cc3)c2)nc1 [GW776245] | 6% | 0% | 0% | 0% | 0% | 18% | 17% | 9% | 0% | 0% | 0% | 0% | 13% | 0% | 0% | 6% | 1% | 28% | 0% | 14% |
| Cc1cccc(-c2nc(Nc3ccncc3)c3ccccc3n2)n1 [GW855857] | 0% | 0% | 0% | 0% | 0% | 0% | 0% | 16% | 0% | 0% | 0% | 0% | 0% | 0% | 0% | 0% | 32% | 25% | 50% | 0% |
| O=S(=O)(c1ccc(-c2ccnc3[nH]ccc23)cc1)N1CCCC1 [GSK846226] | 0% | 0% | 24% | 0% | 14% | 7% | 0% | 0% | 0% | 0% | 0% | 0% | 0% | 0% | 0% | 8% | 0% | 0% | 0% | 24% |
| O=C(O)COc1ncnc2cc(-c3ccc4[nH]ncc4c3)sc12 | 0% | 39% | 2% | 53% | 22% | 13% | 9% | 4% | 1% | 0% | 0% | 6% | 0% | 9% | 8% | 20% | 0% | 14% | 0% | 5% |
| O=C(Nc1n[nH]c2nc(-c3nccs3)c(Br)cc12)C1CC1 [SB-742251] | 19% | 26% | 33% | 0% | 21% | 0% | 0% | 0% | 0% | 0% | 4% | 1% | 0% | 0% | 0% | 0% | 0% | 0% | 20% | 0% |
| Cc1csc(-c2nc(Nc3ccncc3)c3ccccc3n2)n1 [GW869640] | 0% | 20% | 2% | 35% | 35% | 38% | 1% | 2% | 34% | 0% | 14% | 0% | 0% | 3% | 25% | 13% | 0% | 38% | 60% | 13% |
| COc1ccc(CNC(=O)NC2CCN(c3ccnc(Nc4cc(OC)c(OC)c(OC)c4)n3)C2)cc1 (stereo not drawn) [GSK1379748] | 0% | 43% | 17% | 0% | 0% | 0% | 0% | 2% | 5% | 0% | 0% | 0% | 0% | 0% | 0% | 0% | 0% | 0% | 13% | 0% |
| Cc1cc(N2Cc3ccccc3C2)nc(Nc2ccc(S(=O)(=O)N3CCOCC3)cc2)n1.Cl [GSK1669917] | 0% | 0% | 14% | 0% | 0% | 0% | 0% | 2% | 0% | 0% | 0% | 0% | 4% | 0% | 0% | 0% | 12% | 0% | 0% | 0% |
| Cc1cccc(-c2nc(Nc3cccc(C(N)=O)c3)c3ccccc3n2)n1 [GW876019] | 0% | 0% | 0% | 0% | 3% | 0% | 26% | 0% | 0% | 0% | 0% | 0% | 0% | 0% | 0% | 0% | 45% | 0% | 11% | 97.2% |
| Cc1ccc(C(=O)Nc2ccc(Nc3ccnc4cc(-c5ccccn5)ccc34)cc2O)cc1.Cl [GW440146] | 44% | 10% | 25% | 21% | 3% | 0% | 0% | 25% | 0% | 0% | 0% | 70% | 18% | 0% | 0% | 0% | 2% | 4% | 0% | 0% |
| CC(=O)Nc1nc2cnc(Nc3cc(NC(=O)c4cccc(CCC#N)c4)ccc3C)nc2s1 | 25% | 24% | 0% | 8% | 0% | 0% | 20% | 0% | 0% | 0% | 0% | 0% | 11% | 3% | 14% | 0% | 0% | 12% | 0% | 0% |
